Screening results deposited in PubChem by The Scripps Research Institute Molecular Screening Center.
This is one part of a sample in which hits are shown more often than they occur.
TbREL1 inh: TbREL1 RNA ligase inhibitors, primary screen, biochemical, FRET fluorescence. RNA-editing ligase 1, mitochondrial (Trypanosoma brucei brucei), P86926. TbREL1 RNA ligation. inhibition, % at 9.66 µM. hit rate 0.49% among 89,000. AID 1117264, 2014;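 active means inhibition above the mean inhibition across all screened compounds plus 3 SD, cut at about 11% in these data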;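 further: 0% = plate median of test wells and 100% = NSC42067 control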
Target sequence (P86926 whole entry, looked up): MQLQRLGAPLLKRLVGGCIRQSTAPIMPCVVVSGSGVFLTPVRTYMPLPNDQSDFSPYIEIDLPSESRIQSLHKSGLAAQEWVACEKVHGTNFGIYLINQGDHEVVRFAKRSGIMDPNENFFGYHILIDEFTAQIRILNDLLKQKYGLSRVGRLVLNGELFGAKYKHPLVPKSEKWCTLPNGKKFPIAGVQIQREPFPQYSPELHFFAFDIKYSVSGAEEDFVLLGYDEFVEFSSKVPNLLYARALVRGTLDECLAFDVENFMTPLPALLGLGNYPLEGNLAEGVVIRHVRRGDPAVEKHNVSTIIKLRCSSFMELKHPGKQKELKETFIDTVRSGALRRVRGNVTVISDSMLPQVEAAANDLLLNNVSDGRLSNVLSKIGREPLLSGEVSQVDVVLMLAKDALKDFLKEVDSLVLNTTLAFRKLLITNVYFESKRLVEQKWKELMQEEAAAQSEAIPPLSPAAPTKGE
Active calls of the source: *.

SMILES | TbREL1 inh
COc1ccc(C(=O)OCC(=O)NC23CC4CC(CC(C4)C2)C3)c(OC)c1OC | 3.6
CN(C)[C@@H]1CCN(c2ccc3c(c2)OCCCN(C2CC2)S3(=O)=O)C1 | -1.1
C=CC[C@@H](Cc1ccc(F)cc1)C(=O)OC[C@@H]1CCCN1C(=O)[C@H](CC=C)CC(=O)N[C@H](CO)Cc1ccccc1 | 22.6*
C#CCOCCOCCOCCNc1nc(N2CCN(C(=O)[C@H](CCC(=O)O)n3cc(C(N)Cc4ccc(O)cc4)nn3)CC2)nc(N2CCN(C(=O)[C@H](CCC(=O)O)n3cc(C(N)Cc4ccc(O)cc4)nn3)CC2)n1 (stereo partly specified) | 3.2
Cc1nn(CCC(=O)NNC(=O)Nc2ccccc2)c(C)c1[N+](=O)[O-] | 5.8
C#CCOCCOCCOCCNc1nc(N2CCN(C(=O)[C@H]([C@@H](C)O)n3cc(CCCCN)nn3)CC2)nc(N2CCN(C(=O)[C@H]([C@@H](C)CC)n3cc(CCCN=C(N)N)nn3)CC2)n1 | 12.2*
CC(C)C[C@H]1CNC(=S)N1CC1CCCN1C[C@H](CC(C)C)N1C[C@H](Cc2ccccc2)N(CC2CCCCCC2)C1=S (stereo partly specified) | -4.0
O=C(O)c1ccccc1-c1ccccc1C(=O)Nc1cccc(Br)c1 | 11.1*
CN1CCC(N[C@@H](Cc2c[nH]c3ccccc23)C(=O)NCCCc2ccccc2)(C(=O)NCCc2c[nH]c3ccccc23)CC1 | -2.0
C=CC(=O)Nc1ccc(N(C)c2ccnc(Nc3ccc(N4CCN(C)CC4)cc3)n2)cc1 | 11.7*
O=C(C1CCCN(S(=O)(=O)c2ccccc2[N+](=O)[O-])C1)N1CCN(Cc2ccccc2)CC1 (stereo unspecified) | -2.2
COc1cc(OC)c(-c2c3cc(O)c(=O)cc-3oc3cc(O)c(O)cc23)cc1OC | 20.3*
COc1ccc(-c2cc(C(=O)NN=Cc3ccccc3[N+](=O)[O-])[nH]n2)cc1 | 1.1
CCN1CCN(CCOCCOc2ccccc2)CC1 | 3.5
CCC(C)N(C(=O)c1oc(=O)c2ccccc2c1-c1ccc(C)cc1)C(C)CC (stereo unspecified) | 6.5
COC(=O)[C@]12CCCCC=C1N(CCC1=CCCCC1)C(=O)[C@H](CC(=O)NCc1cccc3ccccc13)C2 | 2.4
COC(=O)c1ccccc1-c1c2ccc(=N)cc-2oc2cc(N)ccc12 | -166.9
NC(c1csc(Nc2ccc(C(F)(F)F)cn2)n1)C1CCCCC1 (stereo unspecified) | 8.6
CC1(C)CC(=O)C=C(Nc2ccccc2NC(=O)c2cc(F)ccc2F)C1 | -2.9
O=C(Cc1c[nH]c2ccccc12)Nc1ccc(Nc2cccnc2)c(Br)c1 | 2.1
NC(COCc1ccccc1)c1csc(Nc2ccc(C(F)(F)F)cn2)n1 (stereo unspecified) | 8.8
O=C(CSc1nc2ccccc2o1)NN=C/C=C/c1ccccc1 | 2.6
CCCCNCCCOc1cc(Cl)ccc1Cl | -1.5
COc1ccc(-n2c(SCC(=O)Nc3ccc(S(=O)(=O)Nc4nccs4)cc3)nnc2-c2cccs2)cc1 | -3.0
O=C(CCN1CCCCCC1)Nc1cccc(Cl)c1 | 1.6
SMILES | TbREL1 inh
Cc1cc(C(=O)N/N=C/c2ccc(O)c(O)c2O)c(C)n1-c1ccccc1 | 0.9
COc1ccc(CNC(=O)[C@@H](Cc2ccccc2)NC(=O)[C@H]2O[C@@H](n3cnc4c(=O)[nH]c(N)nc43)[C@H](O)[C@@H]2O)cc1 | 3.9
COCCN(C(=O)COC(=O)c1cnc(C)cn1)c1c(N)n(Cc2ccccc2)c(=O)[nH]c1=O | 1.4
CC(=O)Oc1cc(C(=O)OCC(=O)NC23CC4CC(CC(C4)C2)C3)cc(OC(C)=O)c1OC(C)=O | 12.3*
CC(C)(C)S(=O)N1C[C@@H]2CC(=O)C=C2[C@H]1CCO (stereo partly specified) | 2.4
COc1ccc(CNC2CCC23CCC(C)CC3)cc1OC (stereo unspecified) | -2.3
Cc1cc(NS(=O)(=O)c2ccc(NC(=O)CSc3nc4sc(C)c(C)c4c(=O)n3Cc3ccco3)cc2)nc(C)n1 | -1.4
COC(=O)[C@]12C[C@H](CC(=O)N3CCN(C(=O)C4CC4)CC3)C(=O)N(Cc3ccco3)C1=C[C@H](C1CCCC1)O[C@@H]2C | -1.8
Cc1ccc(CNCCC2=CCCCC2)cc1 | 11.1*
O=C(NCc1ccccc1CN1CCCC1)C1CCN(C(=O)c2ccc(Cl)cc2)CC1 | 1.6
CCOC(=O)C(Cc1ccccc1)CP(=O)(OC)[C@@H](C)NC(=O)OCc1ccccc1 (stereo partly specified) | -2.6
O=C1c2sc3nc4n(c(=O)c3c2CCC1Br)CCCCC4 (stereo unspecified) | 16.1*
COCCN(C(=O)COC(=O)c1cc2c(s1)CCC2)c1c(N)n(Cc2ccccc2)c(=O)[nH]c1=O | 26.8*
O=C(O)CC(C(=O)O)N1C(=O)/C(=C/c2ccc(-c3nc4ccccc4s3)o2)SC1=S (stereo unspecified) | 84.0*
Nn1c(SCC(=O)Nc2cc(C(F)(F)F)ccc2Cl)nnc1-c1n[nH]c2c1CCC2 | 0.0
O=C(CSc1nc2ccccc2n1CCc1ccccc1)c1ccc(O)c(O)c1 | 9.1
COc1ccccc1C(C(=O)c1ccccc1)c1ccc2ccccc2c1 (stereo unspecified) | 3.2
CCn1c2ccccc2c2cc(NC(=O)COC(=O)c3cc(F)ccc3F)ccc21 | 2.4
CC(C)C[C@@H]1CN=C(N)N1C[C@@H]1CCCN1C[C@@H](C(C)C)N1C[C@@H](Cc2ccccc2)N(CCCC2CCCC2)C1=N | 12.6*
COc1ccc(NC(=O)N(C)C[C@H]2OCc3cn(nn3)CCCC(=O)N([C@@H](C)CO)C[C@@H]2C)cc1 | -2.2
O=C(Nc1ccc(F)cc1)OC1CC2CC1[C@H]1CCCCN1[C@H]2Cc1ccccc1 (stereo partly specified) | 3.0
O=C(N/N=C/c1sc(N2CCOCC2)nc1-c1ccccc1)c1ccccc1O | 2.5
Cc1ccc(S(=O)(=O)N2CCN=C2SCc2ccc(Cl)c(Cl)c2)cc1 | 6.4
CC(C)(C)S(=O)(=O)N1C[C@@H]2CC(=O)C(CCO)=C2[C@H]1CCO | 1.1
COc1ccccc1NC(=O)O[C@@H]1CC[C@@]23CCCN2C(=O)CCC[C@H]3C1 | -1.8
SMILES | TbREL1 inh
CC1(C(=O)Nc2ccccc2F)CCN1C(=O)Cc1cc(F)ccc1F (stereo unspecified) | -2.1
Cn1c(=O)c2cc(S(=O)(=O)N3CCN(c4ccc(F)cc4)CC3)ccc2n(C)c1=O | -1.2
CCOC(=O)c1ccccc1S(=O)(=O)N1CCN(c2nc(-c3cccs3)nc3ccccc23)CC1 | 1.1
COc1ccccc1N1CCN(S(=O)(=O)c2ccc3c(c2)n(C)c(=O)c(=O)n3C)CC1 | -0.4
Cc1ccc(C(=O)N2CCC(C(=O)c3ccc(Cl)cc3)CC2)cc1 | -0.3
CCn1c(NC(=O)c2ccc(C)cc2)c2ccccc2nc1=O | -4.1
O=C(CSc1nnc(COc2ccccc2)n1-c1ccc(Cl)cc1)Nc1ccccc1-c1ccccc1 | 1.4
Cc1ccc2c(c1)N(CCCC(=O)NCc1c(F)cccc1F)C(=O)CO2 | -1.6
CC(C)CC(=O)NN1CCCCC1 | 1.2
O=C(O)c1ccccc1-c1ccccc1C(=O)NNc1ccccc1 | 0.8
CCCCCCc1ccc(NC(=O)[C@@H]2CC=C[C@@H]3CCN(Cc4ccccc4)C(=O)[C@@H]32)cc1 | 1.4
CC(=O)C1=C(C)N(Cc2ccc(F)cc2)C(=S)NC1c1ccccc1 (stereo unspecified) | -8.5
Clc1ccc(-n2c(SCc3cccc4ccccc34)nnc2-c2ccco2)cc1 | -0.5
O=C(N[C@@H](Cc1cccnc1)C(=O)N1CCC[C@H]1C(=O)NCCc1ccccc1Cl)c1ccc(Cl)c(Cl)c1 | -1.2
CC(C)c1csc2nc3n(c(=O)c12)CCCCC3 | 5.2
O=C(COC(=O)c1ccccn1)NC12CC3CC(CC(C3)C1)C2 | -0.2
